Hits are enriched below; roughly 19% of the tested compounds scored in any of these assays.
Gal4-VP16 FLuc – Gal4-VP16 reporter inhibition counter-screen. Drosophila S2 Gal4-VP16 UAS-luciferase, luminescence, 20 h. Potency, µM (top dose mostly 53.6 µM), for inactives: at the highest dose activity, negative = inhibition, most hits filed as inhibitors. 310,000 tested, 3.5% active;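 further: Gal4-VP16 expression switched on by copper sulfate through the metallothionein promoter; nearly all actives have a fitted effect of over 50% in size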
TDP1 cell CPT – growth inhibition of DT40 Tdp1-/-;hTDP1 cells with camptothecin (screen for TDP1 inhibitors). 420,000 tested, 12% active. Potency, µM (highest dose often 46.2 µM), for inactives: top-dose activity change, negative = growth inhibition, usual class: inhibitors. chicken DT40 Tdp1-/-;hTDP1 cells + 20 nM CPT, ATP luminescence, 48 h. AID 686979; further: nearly all actives have a fitted effect of over 55% in size
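Chicken DT40 Tdp1-/- cells stably complemented with human TDP1 were seeded at 400 cells/well in medium containing 20 nM camptothecin, exposed to pin-transferred compounds, and grown at 37 °C for at least 48 hr. Viability was read as ATP luminescence.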
RORg inh – inhibitors of mouse ROR gamma transcriptional activity; AID 2551; P51450; 310,000 tested, 5.4% active; Potency, µM (titrated, usually from 53.6 µM), for the others: at the top dose activity change, negative = inhibition, actives largely listed as inhibitors; Drosophila S2 Gal4-RORgamma UAS-luciferase reporter, 20 h; further: nearly all actives have a fitted effect of over 60% in size
Target sequence (P51450 whole entry, looked up, the tested form may be a part): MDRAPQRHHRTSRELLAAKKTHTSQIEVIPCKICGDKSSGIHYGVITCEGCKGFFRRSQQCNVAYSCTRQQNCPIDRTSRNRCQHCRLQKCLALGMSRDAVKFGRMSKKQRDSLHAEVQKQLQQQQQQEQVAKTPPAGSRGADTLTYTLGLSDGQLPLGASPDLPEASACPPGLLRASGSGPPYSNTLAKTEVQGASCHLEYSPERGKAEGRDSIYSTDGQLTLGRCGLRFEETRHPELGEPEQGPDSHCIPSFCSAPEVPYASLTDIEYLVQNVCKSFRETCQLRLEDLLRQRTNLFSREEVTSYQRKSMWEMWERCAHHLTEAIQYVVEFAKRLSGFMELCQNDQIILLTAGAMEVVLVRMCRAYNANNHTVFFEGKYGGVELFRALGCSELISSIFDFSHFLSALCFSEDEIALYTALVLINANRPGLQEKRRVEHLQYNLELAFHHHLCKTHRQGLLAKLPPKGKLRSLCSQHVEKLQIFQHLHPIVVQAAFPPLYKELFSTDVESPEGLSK
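Schneider cells (Drosophila), stable Gal4 DBD–ROR gamma + UAS-luc; 1 hr cmpd preincubation; Cu2+ induction 700 uM final; 20 hr ambient; luminescence.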
TDP1 cell noCPT – qHTS for Inhibitors of human tyrosyl-DNA phosphodiesterase 1 (TDP1): qHTS in cells in absence of CPT | DT40 Tdp1-/- hTDP1 cells, no CPT, ATP luminescence, 48 h | Potency, µM (highest dose often 46.2 µM), for inactives: at the highest dose activity change, negative = growth inhibition, hits mostly inhibitors | 420,000 tested, 15% active; further: nearly all actives have a fitted effect of over 55% in size
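Seeded 400 DT40-hTDP1 cells/well (vehicle DMSO, no 20 nM CPT); pinned compounds; ≥48 hr at 37 °C; CellTiter-Glo luminescence as viability measure.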
TDP1 inh – TDP1 (human) enzyme inhibition | Q9NUW8 | 350,000 tested, 0.28% active | Potency, µM (titrated, usually from 130 µM), for inactives: at the highest dose activity change, negative = inhibition, most hits filed as inhibitors | recombinant TDP1, AlphaScreen DNA substrate cleavage | AID 485290; further: nearly all actives have a fitted effect of over 40% in size
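Compounds were preincubated with Tdp1 (1 nM final) for 15 min at room temperature before substrate (15 nM final) started a 5 min reaction; beads (10 ug/ml final) were then added for 10 min before AlphaScreen detection.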
An asterisk follows results filed as active; ? = inconclusive; / = no result shown; [ ] = another dose, or the depositor's remark. The call rests on the fitted dose curve; in most records, active means well fitted curve in the direction sought with a large enough effect; inconclusive means small, poorly fitted or top-dose-only effect, or another doubt; inactive means no such curve, though single readings can be large; an effect the other way counts as inactive or inconclusive. On the % scale 0 is the no-effect control and ±100 the full control effect; potency means the concentration at half of the fitted maximal effect.

SMILES	Gal4-VP16 FLuc	TDP1 cell CPT	RORg inh	TDP1 cell noCPT	TDP1 inh
COc1cccc(-n2nnnc2S(C)(=O)=O)c1	5µM*	2.1µM*	3.2µM*	2.6µM*	-4%
CCCCCCn1c2c(c(=N)c3c1CCC3)CCC2	11µM*	0.41µM*	11µM*	0.26µM*	7%
COc1cc(CNc2ccc3[nH]c(=O)[nH]c3c2)cc(Br)c1OCc1ccc(F)cc1	?	7.3µM*	?	15µM*	3%
CCCCNc1nc(C)nc2c1nc(-c1ccccc1)n2CC1CCN(C)CC1	-5%	/	-11%	/	6%
O=[N+]([O-])c1ccc(Oc2ccc(/C=N/O)cc2)nc1	-11%	-17%	-8%	-10%	9%
O=C(NC1CCCC1)C(c1cccs1)N(CC1CCCO1)C(=O)Cc1cccs1 (stereo not drawn)	-5%	?	13%	21µM*	0%
Cc1ccc(-c2cc(C(=O)Nc3cccnc3)[nH]n2)c(O)c1C	-11%	-17%	0%	?	6%
COc1ccccc1N1CCN(C2CCCCC2NS(=O)(=O)c2ccc(Cl)cc2)CC1 (stereo not drawn)	-11%	23µM*	4%	23µM*	1%
CCOC(=O)c1ccc(Nc2ncnc3ccccc23)cc1	3%	?	?	-28%	8%
Cc1cc(C(=O)O)ccc1-c1ccc(/C=C2\NC(=O)N(Cc3ccc(F)cc3)C2=O)o1	5%	-29%	-1%	?	4µM*
COc1ccc2c(c1)CCc1sc(NC(=O)c3ccco3)nc1-2	-1%	?	-20%	?	5%
COc1ccc(NC(=O)c2ccc(-c3ccc(F)cc3)o2)cc1OC	/	21µM*	/	16µM*	/
COc1ccc([C@H]2/C=C\CN(S(=O)(=O)/C=C/c3ccccc3)[C@@H](C)C(=O)N2Cc2ccc(F)cc2)cc1	/	?	/	21µM*	/
COC(=O)c1cc2sc(C)cc2n1Cc1ccc(F)cc1Cl	/	-9%	/	-12%	-4%
Cc1ccc(S(=O)(=O)N2CCN(C(=O)NCc3ccc(C(=O)O)cc3)CC2)cc1	-10%	-4%	3%	-11%	2%
Brc1cc2c(cc1/C=N/Nc1nc(N3CCCCC3)nc(N3CCCCC3)n1)OCO2	-6%	/	1.8µM*	/	6%
CCOc1ccc2[nH]cc(S(=O)(=O)c3ccc(Cl)cc3)c(=O)c2c1	?	9.2µM*	38%	9.2µM*	/
CC(=O)N1CCN(c2ccccc2NC(=O)c2ccc(Br)o2)CC1	7%	?	34%	-20%	6%
COc1ccc(C)cc1-n1nnnc1SCC1CCCO1 (stereo not drawn)	-3%	?	-3%	0%	7%
Cc1cc(C(=O)CN2CCC(C)CC2)c(C)n1-c1ccc(F)cc1	?	?	10µM*	6%	2%
CSc1ncnc2c1ncn2CCCNCC1CCCO1 (stereo not drawn)	/	7%	/	4%	/
Cc1nn(CC(=O)NC2CCS(=O)(=O)C2)c(C)c1S(=O)(=O)N(C)C (stereo not drawn)	/	8%	/	17%	0%
CCCN(CCC)C(=O)c1cc2c(=O)[nH]c3ccc(C)cc3c2s1	-6%	?	40%	16µM*	2%
COC(=O)Cc1ccc(NC(=S)N2CCCC(CO)C2)cc1 (stereo not drawn)	7.9µM*	-1%	11µM*	-4%	-3%
COc1ccc(/C=N/NC(=O)CCn2cnc(-c3ccccc3)c2-c2ccccc2)cc1OC	13µM*	5.2µM*	?	6.5µM*	-3%
O=C(CN1C(=O)COc2ccc(S(=O)(=O)N3CCOCC3)cc21)NCc1ccco1	1%	9%	0%	-4%	/
Cc1ccc(S(=O)(=O)n2nccc2-c2c(-c3ccccc3)noc2C)cc1	-6%	?	?	18µM*	6%
O=c1c2ccccc2nc(/C=C/c2cccc([N+](=O)[O-])c2)n1CCO	-3%	-9%	0%	?	2%
Cc1cc2cc(C=C(C#N)C#N)c(Cl)nc2cc1C	?	7.3µM*	?	7.3µM*	3%
Cc1ccc(S(=O)(=O)CC(=O)N2CCCCCC2)cc1	-1%	-18%	0%	-8%	-2%

Source: PubChem BioAssay (National Center for Advancing Translational Sciences (NCATS))
